In PMC5540273 (PLoS ONE, 2017):

The compounds below were run on RIPK4. Settings: concentration: 1 μM, replicates: in singlicate; n = 1.
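Note: KINOMEscan kinase panel screen.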

**Q.** For `COC(=O)Nc1nc2cc(Oc3ccc(NC(=O)Nc4cc(C(F)(F)F)ccc4F)cn3)ccc2[nH]1.Cl.Cl` [GW681170], which “%Inh” value is on record?
**A.** Its value is 0%.

**Q.** How did the “%Inh” value turn out when `Fc1ccc(-c2ncn(C3CCNCC3)c2-c2ccnc(Oc3ccc(-c4ccccc4)cc3)n2)cc1` [SB-245391] was run?
**A.** The value was 34%.

**Q.** How did the “%Inh” value turn out when `Cc1ccc(C)c(NC(=O)NC2CCN(c3ccnc(Nc4ccc(F)cc4)n3)C2)c1` (stereo not shown) [GSK1379720] was run?
**A.** The value was 6%.

**Q.** How did the “%Inh” value turn out when `CSc1cccc2c(-c3ccncn3)c(-c3ccc(F)cc3)nn12` [GW514786] was run?
**A.** Its value is 0%.

**Q.** For `Oc1cc(Nc2ccnc3cc(I)ccc23)ccc1F` [GW552771], which “%Inh” value is on record?
**A.** The value was 0%.

**Q.** How did the “%Inh” value turn out when `Cc1ccc(S(=O)(=O)Nc2ccc(Nc3nccc(Nc4cccc5[nH]ncc45)n3)cc2)cc1` [GSK581271] was run?
**A.** Its value is 0%.

**Q.** How did the “%Inh” value turn out when `COc1cccc(-c2ccc3c(NC(=O)C4CC4)n[nH]c3n2)c1` [SB-710903] was run?
**A.** Its value is 27%.

**Q.** Which “%Inh” value does the source give for `O=C(Nc1cccc(-c2nn3ccccc3c2-c2ccnc(Nc3cccc(C(F)(F)F)c3)n2)c1)c1c(F)cccc1F` [GSK292658] here?
**A.** The value was 0%.

**Q.** Which “%Inh” value does the source give for `Cl.Cl.NCC(NCc1ccc(-c2ccnc3[nH]ccc23)s1)c1ccccc1` (stereo not shown) [GSK1321565] here?
**A.** Its value is 47%.

**Q.** How did the “%Inh” value turn out when `CCn1c(-c2nonc2N)nc2c(C#CC(C)(C)O)nc(OC[C@H](N)c3ccccc3)cc21` [GSK943949] was run?
**A.** Its value is 7%.

**Q.** How did the “%Inh” value turn out when `COCCOCCOc1cc2ncc3c4ccc(C#N)cc4[nH]c3c2cc1OC` was run?
**A.** Its value is 17%.

**Q.** `Clc1ccc(-c2nn3ncccc3c2-c2ccnc(Nc3ccc4c(c3)OCCO4)n2)cc1` [GW829116] was tested. Which “%Inh” value did it give?
**A.** The value was 0%.

**Q.** How did the “%Inh” value turn out when `COc1cccc(NC(=O)NC2CCN(c3ccnc(Nc4cc(OC)c(OC)c(OC)c4)n3)C2)c1` (stereo not shown) [GSK1379763] was run?
**A.** The value was 49%.

**Q.** Which “%Inh” value does the source give for `COc1cccc(C(=O)Nc2cccc(Oc3ccc4nc(NC(=O)C5CC5)cn4n3)c2)c1` here?
**A.** Its value is 0%.

**Q.** How did the “%Inh” value turn out when `CN(C)Cc1ccc(-c2ccc3c(Nc4ccc(Oc5ccccn5)cc4)ccnc3c2)o1` [GW567148] was run?
**A.** The value was 0%.

**Q.** `Nc1ncc(-c2cccnc2)c2scc(-c3ccc4c(c3)CCN4C(=O)Cc3ccccc3)c12` [GSK683281] was tested. Which “%Inh” value did it give?
**A.** Its value is 16%.

**Q.** How did the “%Inh” value turn out when `COc1ccc(Nc2nccc(NCCNC(=O)c3cc4ccccc4s3)n2)cc1` [GSK1379896] was run?
**A.** The value was 0%.

**Q.** For `O=C(Nc1n[nH]c2nc(-c3ccc(O)cc3)ccc12)C1CC1` [SB-710363], which “%Inh” value is on record?
**A.** Its value is 39%.

**Q.** `O=C(Nc1cccc(-c2nn3ccccc3c2-c2ccnc(Nc3cccc(F)c3)n2)c1)c1c(F)ccc(F)c1Cl` [GSK357952] was tested. Which “%Inh” value did it give?
**A.** The value was 0%.

**Q.** `CN1CCN(Cc2cccc(-c3ccc4c(Nc5ccc(Oc6ccccc6)cc5)ccnc4c3)c2)CC1` [GW578342] was tested. Which “%Inh” value did it give?
**A.** Its value is 0%.

**Q.** Which “%Inh” value does the source give for `COc1cc(Nc2nccc(N3CCC(NC(=O)Nc4cccc(C(C)=O)c4)C3)n2)cc(OC)c1OC` (stereo not shown) [GSK1379753] here?
**A.** Its value is 48%.

**Q.** For `c1ccc(Oc2ccc(Nc3ccnc4cc(-c5ccc(CNCCN6CCOCC6)o5)ccc34)cc2)nc1` [GW567145], which “%Inh” value is on record?
**A.** Its value is 0%.

**Q.** With `CC(C)c1nc(-c2cccc(NS(=O)(=O)c3c(F)cccc3F)c2F)c(-c2ccnc(Nc3ccc(N4CCOCC4)nc3)n2)s1` [GSK2008607] as the compound, how does the “%Inh” value read?
**A.** Its value is 15%.

**Q.** `C[C@@H](Oc1cc(-n2cnc3cc(-c4ccnc(NCCS(C)(=O)=O)c4)ccc32)sc1C(N)=O)c1ccccc1Cl` [GSK907232] was tested. Which “%Inh” value did it give?
**A.** The value was 14%.

**Q.** Which “%Inh” value does the source give for `Cn1cc(-c2[nH]c3cc(NC(=O)[C@H](N)C4CCCCC4)cc4c3c2C=NNC4=O)cn1` here?
**A.** The value was 87%.

**Q.** Which “%Inh” value does the source give for `CCS(=O)(=O)c1ccc(OC)c(Nc2nccc(-c3c(-c4cccc(NC(=O)c5c(F)cccc5F)c4)nn4ncccc34)n2)c1` [GSK326180] here?
**A.** The value was 27%.

**Q.** With `Cl.NC(=O)c1cccc(Nc2nccc(Nc3ccc(Oc4c(Cl)cccc4Cl)c(Cl)c3)n2)c1` [GW659009] as the compound, how does the “%Inh” value read?
**A.** Its value is 0%.

**Q.** For `Nc1ncc(-c2ccc3nccc(-c4ccncc4)c3c2)cc1S(=O)(=O)N1CCOCC1` [GSK1627798], which “%Inh” value is on record?
**A.** Its value is 4%.

**Q.** Which “%Inh” value does the source give for `Cn1cc(-c2ccc3c(c2)CCN3C(=O)Cc2cccc(Cl)c2)c2c(N)ncnc21` [GSK2606590] here?
**A.** The value was 0%.

**Q.** How did the “%Inh” value turn out when `CC(C)(C)c1ccc2nccc(Nc3cccc(O)c3)c2c1` [GW856795] was run?
**A.** Its value is 43%.

**Q.** Which “%Inh” value does the source give for `CC(=O)Nc1nc2cnc(Nc3cc(NC(=O)c4cccc(C5(C#N)CC5)c4Cl)ccc3C)nc2s1` here?
**A.** The value was 0%.

**Q.** For `COc1cc(Nc2nccc(N3CCC(NC(=O)c4cc5ccccc5s4)C3)n2)cc(OC)c1OC` (stereo not shown) [GSK1379760], which “%Inh” value is on record?
**A.** Its value is 0%.

**Q.** `Cc1occc1-c1ncc(OC[C@@H](N)Cc2c[nH]c3ccccc23)cc1-c1ccc2[nH]nc(C)c2c1.O=C(O)C(F)(F)F` [GSK682037] was tested. Which “%Inh” value did it give?
**A.** The value was 0%.

**Q.** With `C[C@@H]1CC[C@@H](C(=O)Nc2ccccc2)CN1c1cc(-c2ccc3c(N)n[nH]c3c2)nc(N)n1` [GSK2286062] as the compound, how does the “%Inh” value read?
**A.** The value was 0%.

**Q.** How did the “%Inh” value turn out when `CCn1c(-c2nonc2N)nc2c(C#CC(C)(C)O)ncc(OCCCCN)c21.O=C(O)C(F)(F)F.O=C(O)C(F)(F)F` [GSK507274] was run?
**A.** Its value is 0%.

**Q.** For `O=c1[nH]cc(-c2ccc(N3CCOCC3)cc2)c2sc(-c3cn[nH]c3)cc12` [GSK2276055], which “%Inh” value is on record?
**A.** Its value is 12%.

**Q.** For `COc1cccc(C2=C(Nc3ccc(Cl)c(C(=O)O)c3)C(=O)NC2=O)c1` [SB-390769], which “%Inh” value is on record?
**A.** Its value is 7%.
